Among the test systems are HCT-15 colon; HT29 colon; SNB-75 CNS; SNB-19 CNS; U251 CNS; PC-3 prostate; SK-MEL-5 melanoma; UACC-62 melanoma; LOX IMVI melanoma; SK-MEL-28 melanoma; SK-MEL-2 melanoma; EKVX NSCLC; SN12C renal; UO-31 renal; TK-10 renal; ACHN renal; CAKI-1 renal; A498 renal; CCRF-CEM leukemia; MOLT-4 leukemia.
Common to all, as to experiment: NCI-60 one-dose screen, 48 h (100 = growth as untreated, 0 = no growth, -100 = all killed)
Conditions in all cases: 10 µM unless noted

“And” between values parts separate entries of the source, which are not always exact repeats. Identical values can stand only once. This is part of a sample that, as a whole, favours compounds with a hit. Of some 83,000 tested, about 20% had one in any assay.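 Growth was measured after 48 h exposure to one concentration of compound in 96-well plates. Values under 10 count as active.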 The source made the active and inactive calls.

As for `CN(C)C1CCN(C(=O)c2ccc(NC(=O)Nc3ccc(-c4nc(N5CCOCC5)c5cccn5n4)cc3)cc2)CC1`, the growth was 40.5% (inactive) in the assay with HCT-15 colon; 6.06% (active) in the assay with HT29 colon; -40.5% (active) in the assay on SNB-75 CNS; 3% (active) with SNB-19 CNS; 5.17% (active) in the assay with U251 CNS; 3.69% (active) with PC-3 prostate. For the same molecule, the growth in the assay on SK-MEL-5 melanoma was -63.6% (active); in the assay on UACC-62 melanoma, -43.5% (active); with LOX IMVI melanoma, -2.24% (active); in the assay with SK-MEL-28 melanoma, -22.4% (active); with SK-MEL-2 melanoma it was -7.66% (active); in the assay on EKVX NSCLC, -15% (active). Further, the growth in the assay on SN12C renal is 4.15% (active); in the assay on UO-31 renal, 8.27% (active); with TK-10 renal, -20.9% (active); in the assay with ACHN renal it was 2.19% (active); with CAKI-1 renal, 69.6% (inactive); in the assay with A498 renal it was -54.9% (active). Besides, the growth with CCRF-CEM leukemia is 10.5% (inactive); in the assay on MOLT-4 leukemia, 0.188% (active).

`CCOC(=O)N(O)c1ccc(/C=C/c2ccccc2)cc1`: the growth in the assay on HCT-15 colon was 69.8% (inactive) and 72.3% (inactive); in the assay with HT29 colon, 66.8% (inactive) and 53.7% (inactive); with SNB-75 CNS, 93.6% (inactive) and 96.4% (inactive); in the assay with SNB-19 CNS, 91.2% (inactive) and 74.5% (inactive); in the assay with U251 CNS, 54.6% (inactive) and 58.1% (inactive); with PC-3 prostate, 55% (inactive) and 67.5% (inactive). The growth with SK-MEL-5 melanoma was 66.2% (inactive) and 57.1% (inactive); in the assay on UACC-62 melanoma, 29.4% (inactive) and -29.2% (active); in the assay with LOX IMVI melanoma, 60.2% (inactive) and 58.5% (inactive); with SK-MEL-28 melanoma it was 103% (inactive) and 108% (inactive); in the assay on SK-MEL-2 melanoma, 66.5% (inactive) and 53.1% (inactive); in the assay on EKVX NSCLC it was 91.8% (inactive). Further, the growth in the assay on SN12C renal was 66.3% (inactive) and 62.6% (inactive); with UO-31 renal, 56.2% (inactive) and 57.4% (inactive); with TK-10 renal, 4.6% (active); with ACHN renal, 76.2% (inactive) and 70.3% (inactive); with CAKI-1 renal, 51.7% (inactive) and 81.4% (inactive); in the assay with A498 renal, -67.4% (active) and -83.1% (active). The growth in the assay on CCRF-CEM leukemia was 55.2% (inactive) and 63% (inactive); in the assay with MOLT-4 leukemia it was 59.4% (inactive) and 60.9% (inactive).

Take `c1ccc(-c2cc(-c3cc(-c4ccccc4)on3)no2)cc1`: the growth was 17.5% (inactive) in the assay on HCT-15 colon; 21.2% (inactive) in the assay with HT29 colon; 123% (inactive) in the assay on SNB-75 CNS; 101% (inactive) in the assay with SNB-19 CNS; 73.8% (inactive) in the assay on U251 CNS; 128% (inactive) with PC-3 prostate. In addition, the growth in the assay with SK-MEL-5 melanoma is 101% (inactive); in the assay on UACC-62 melanoma, 89.7% (inactive); with LOX IMVI melanoma, 69.2% (inactive); in the assay on SK-MEL-28 melanoma, 102% (inactive); in the assay with SK-MEL-2 melanoma it was 20.5% (inactive); in the assay on EKVX NSCLC, 121% (inactive). Also, the growth in the assay with SN12C renal is 92.9% (inactive); in the assay with UO-31 renal it was 92.1% (inactive); in the assay on TK-10 renal, 104% (inactive); in the assay on ACHN renal, -3.89% (active); with CAKI-1 renal, 35.5% (inactive); in the assay with A498 renal, 97.6% (inactive). In addition, the growth in the assay with CCRF-CEM leukemia was 81.9% (inactive); in the assay on MOLT-4 leukemia, 63.7% (inactive).

On to `CCCCCCCC/C=C\CCCCCCCCOc1ccccc1CC(=O)NCC[N+]1(C)CCOCC1`, for which the growth with HCT-15 colon was 92.5% (inactive); in the assay with HT29 colon, 44.9% (inactive); in the assay on SNB-75 CNS, 47.7% (inactive); with SNB-19 CNS it was 32.8% (inactive); in the assay on U251 CNS it was 12.3% (inactive); in the assay on PC-3 prostate, 21.7% (inactive). The growth in the assay on SK-MEL-5 melanoma is 89.3% (inactive); with UACC-62 melanoma, 68% (inactive); in the assay with LOX IMVI melanoma it was 71.8% (inactive); with SK-MEL-28 melanoma it was 93.8% (inactive); in the assay on SK-MEL-2 melanoma, 90.3% (inactive); in the assay on EKVX NSCLC it was 92.1% (inactive). The growth in the assay with SN12C renal was 60.5% (inactive); in the assay with UO-31 renal, 96.2% (inactive); in the assay on TK-10 renal, 8.83% (active); with ACHN renal, 85.5% (inactive); in the assay on CAKI-1 renal it was 71.6% (inactive); in the assay with A498 renal it was 95.2% (inactive). In addition, the values for the growth with CCRF-CEM leukemia and in the assay with MOLT-4 leukemia were 67.5% (inactive) and 83.7% (inactive), respectively.

`O=[N+]([O-])c1ccc2[nH]c3nccc(NCc4cccc(Cl)c4)c3c2c1`: the growth with HCT-15 colon is 83.2% (inactive); in the assay on HT29 colon it was 76.3% (inactive); in the assay on SNB-75 CNS, 7.78% (active); in the assay on SNB-19 CNS, 53.3% (inactive); in the assay on U251 CNS, 43.1% (inactive); with PC-3 prostate, 67.5% (inactive). Also, the growth was 83.7% (inactive) with SK-MEL-5 melanoma; 82.2% (inactive) with UACC-62 melanoma; 81.4% (inactive) in the assay with LOX IMVI melanoma; 101% (inactive) in the assay on SK-MEL-28 melanoma; 93% (inactive) in the assay on SK-MEL-2 melanoma; 50.8% (inactive) with EKVX NSCLC. Also, the growth was 86.5% (inactive) in the assay with SN12C renal; 87.2% (inactive) in the assay on UO-31 renal; 72.8% (inactive) in the assay on TK-10 renal; 68.2% (inactive) in the assay on ACHN renal; 60.2% (inactive) in the assay with CAKI-1 renal; 71.4% (inactive) with A498 renal. In addition, the growth with CCRF-CEM leukemia is 79.6% (inactive); in the assay with MOLT-4 leukemia, 75.9% (inactive).

On to `CCCCCCCCCCCCCCCCCCn1cc(COc2ccc(C=O)cc2)nn1`, for which the growth with HCT-15 colon is 95.9% (inactive); in the assay with HT29 colon, 91.6% (inactive); with SNB-75 CNS, 104% (inactive); with SNB-19 CNS it was 97.5% (inactive); in the assay on U251 CNS, 107% (inactive); in the assay with PC-3 prostate, 99% (inactive). In addition, the growth in the assay on SK-MEL-5 melanoma was 103% (inactive); in the assay on UACC-62 melanoma, 91.2% (inactive); in the assay on LOX IMVI melanoma, 85.5% (inactive); in the assay with SK-MEL-28 melanoma, 109% (inactive); with SK-MEL-2 melanoma it was 96.4% (inactive); in the assay on EKVX NSCLC it was 90.1% (inactive). Further, the growth in the assay on SN12C renal is 97.5% (inactive); in the assay on UO-31 renal it was 93% (inactive); in the assay on TK-10 renal, 99.9% (inactive); with ACHN renal, 104% (inactive); with CAKI-1 renal, 104% (inactive); in the assay on A498 renal, 105% (inactive). Moreover, the growth was 103% (inactive) in the assay on CCRF-CEM leukemia and 92.4% (inactive) in the assay on MOLT-4 leukemia.

The values are drawn from PubChem BioAssay (NCI).
